# The entries come from a sample that favours hits as a whole.
# TTR transcr act: TTR transcription activation, primary screen | SH-SY5Y TTR promoter Gaussia luciferase, luminescence; 100% = recombinant luciferase protein wells | activation, % at 16.7 µM | 1.3% of 92,000 active;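 active = activation above the mean of all tested compounds plus 3 SD, cut at about 9.5% in these data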;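 also: cells exposed to compounds for one day before reading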
# A number is an active result; – = inactive.
SMILES,TTR transcr act
C[C@H](CO)N1C[C@H](C)[C@@H](CN(C)C(=O)Nc2ccc(F)cc2)Oc2ncc(-c3ccc(F)cc3)cc2C1=O,–
COc1ccc(CN2C(=O)CCC2(C)c2nnnn2-c2ccc3c(c2)OCCO3)cc1 (stereo not given),–
C[C@@H]1CCCCCCCCC(=O)OCCN(C(=O)OC(C)(C)C)[C@H](C)CCCCCCCCC(=O)OCCN(C(=O)OC(C)(C)C)[C@H](C)CCCCCCCCC(=O)OCCN(C(=O)OC(C)(C)C)[C@H](C)CCCCCCCCC(=O)OCCN1C(=O)OC(C)(C)C,19.0
C=CCN1C(=O)[C@H](CC(=O)N2CCN(C(=O)C3CC3)CC2)[C@@]2(C(=O)OCC)CCCC=C12,–
Cc1ccc(Cn2c(=O)n(Cc3ccc(C(=O)NCC4COC4)cc3)c(=O)c3ccccc32)cc1,–
Cc1cccc(C(=O)Nc2nc3ncccn3c2-c2ccc(F)cc2)c1,–
CCCN1CCN(CCNC(=O)Nc2cc(C)ccc2C)CC1,–
CCCCCCCCN1C(=O)[C@@H](CC(=O)NCC23CC4CC(CC(C4)C2)C3)C[C@@]2(C(=O)OC)C1=C[C@H](C(C)C)O[C@@H]2C1CC1,–
Cc1ccc(/C=N/NC(=O)Cc2cccs2)o1,–
O=C(NCc1ccccc1)c1cc2ccccc2oc1=O,–
Cc1onc(C(=O)N2CCN(C(c3ccc(Cl)cc3)c3ccc(Cl)cc3)CC2)c1[N+](=O)[O-],–
COc1ccc(/C=C(\NC(=O)c2ccccc2Cl)C(=O)NCCCC(=O)O)cc1,–
C=C(C)Cn1c(Sc2nnc(C)s2)nc2c1c(=O)[nH]c(=O)n2C,12
FC(F)(F)c1cccc(N2CCN(C(=S)Nc3nccc4ccccc34)CC2)c1,–
CCOC(=O)[C@@H](NC(=O)[C@@H]1CC=C[C@@H]2CCN(Cc3ccc(Cl)cc3)C(=O)[C@@H]21)C(C)C,–
COc1ccc(CCNC(=O)/C(C#N)=C/c2cccc(OCc3ccccc3)c2)cc1OC,–
CN(C)C(=O)C[C@H]1CC[C@H]2[C@H](COc3ccc(NC(=O)C4CC4)cc3C(=O)N2C)O1,–
Cc1ccc(N=C2SC(C(=O)Nc3ccc(OC(F)(F)F)cc3)C(N)=C2C(=O)Nc2c(C)cc(C)cc2C)cc1 (stereo not given),9.8
COC(=O)CC1CCc2cc(C)cc(C(=O)CC(C)C)c2O1 (stereo not given),–
CN=C1S/C(=C/c2cc(C)n(-c3cc(C)ccc3OC)c2C)C(=O)N1C,–
CC(C)OC(=O)C1C(=O)CC(C)(O)C(C(=O)OC(C)C)C1c1cccnc1 (stereo not given),12
CCc1ccc(C#CC2=CC(=O)CC(C)(C)C2)cc1,–
Cn1c(=O)cc(SCC(=O)NCc2ccco2)c2ccccc21,11
COc1ccc(-c2noc3c2-c2nc(-c4ccc(C)cc4)sc2CC3)cc1,–
OC1(Cc2ccccc2)CCN(c2ncnc3sccc23)CC1,–
SMILES,TTR transcr act
FC(F)(F)c1cccc(Cn2ccc3ccc(-c4ccc5ccn(Cc6cccc(C(F)(F)F)c6)c5c4)cc32)c1,–
Cc1nc2ccccc2n1Cc1n[nH]c(=S)n1-c1ccc(Cl)cc1,–
O=C(O)CSCC(=O)NCc1ccc(Cl)cc1,–
Cc1cc([N+](=O)[O-])nn1CC(=O)Nc1ccc(F)cc1,–
C=CCN(C(=O)CNC(=O)c1cccs1)C(C(=O)NC(C)(C)C)c1ccccc1 (stereo not given),–
CN(Cc1ccccc1)C(=O)OCc1cn(Cc2cc(F)cc(F)c2)nn1,–
CCc1nnc(NC(=O)c2c(C)nn(-c3ccccc3)c2Cl)s1,22
C[C@H]1[C@@H](NCC2CCCCC2)CC[C@@]23CCCN2C(=O)CCC[C@@H]13,–
CCOc1ccc(C(=O)NC2CCN(C(=O)NCc3ccccc3)CC2)cc1,–
COc1ccc(NC(=O)CSc2nc(N)c(NC(=O)c3ccccc3F)c(=O)[nH]2)cc1,–
Cc1cccc(NC(=O)c2nc[nH]c2C(=O)N[C@@H](C)c2ccccc2)c1,–
COc1ccccc1N1CCN(CC(=O)Nc2sccc2C#N)CC1,–
C[C@@H]1CN([C@@H](C)CO)C(=O)CCCn2nncc2CO[C@@H]1CN(C)C(=O)c1ccc(N2CCN(C)CC2)cc1,–
CCN(CC)S(=O)(=O)c1ccc(NS(=O)(=O)c2cccc(C)c2)cc1,10.0
CCOc1ccccc1CNCCNCC(C)O (stereo not given),–
CC(C)(C)C1CCc2c(sc3nc(SCC(=O)O)nc(N)c23)C1 (stereo not given),–
Cc1ccc(CNC(=O)CCNC(=O)c2ccc([N+](=O)[O-])cc2)cc1,–
Cc1nn2c(N3CCN(C(=O)c4ccco4)CC3)cc(C(C)(C)C)nc2c1-c1ccccc1,10.1
O=C(Nc1ccccc1C(=O)Nc1ccc2c(c1)OCO2)c1cccs1,–
CCCCN1CC[C@@H](C)Oc2cc(Br)ccc2S1(=O)=O,–
COc1ccc(C2/C=C\CN(S(=O)(=O)c3ccc(C)cc3)CC(=O)N2Cc2ccc(F)cc2)cc1 (stereo not given),16
COc1ccc(CNCc2cccc(C)c2)cc1,–
COCCCNC(=O)Cn1ccc(NC(=O)OCc2ccccc2)nc1=O,–
CC(C)(C)OC(=O)n1ccc2ccc(-c3ccc4cc[nH]c4c3)cc21,–
CCOC(=O)Cn1c(=O)oc2cc(S(=O)(=O)NC(C)(C)CC)ccc21,–
SMILES,TTR transcr act
C[C@H](NC(N)=O)C(=O)Nc1ccc(OCc2ccccc2)cc1,–
CC(C)(C)c1cc(C(=O)CCN2CCOCC2)cc(C(C)(C)C)c1O,–
Cc1ccnc(SCC(=O)c2cc3ccccc3o2)n1,–
O=C(NC12CC3CC(CC(C3)C1)C2)c1ccccc1O,9.9
COc1ccc(N(C(=O)CNC(=O)c2ccco2)C(C(=O)NC2CCCC2)c2ccncc2)cc1 (stereo not given),–
O=C(c1cccs1)N1CCN=C1SCc1ccccc1F,–
C/C(=N\Nc1cc(C)nc(-c2ccccc2)n1)c1cccc([N+](=O)[O-])c1,–
CCCC1CCC2(CC1)CCC2OC(=S)Nc1cccc(Cl)c1 (stereo not given),–
CCOc1cc2c(cc1OCC)C(C(=O)O)C(c1cc(OC)c(OC)c(OC)c1)N(C)C2=O (stereo not given),11.6
Cc1cc(C(=O)O)c(C)n1Cc1ccncc1,–
CCOP(=O)(OCC)c1nc(Cc2ccccc2)oc1NCc1ccccc1,–
CC(C(=O)OCC(=O)NC1CCCC1)N1C(=O)c2ccccc2C1=O (stereo not given),–
COc1ccc(-c2c(C(=O)c3ccccc3)[nH]c(N)c2C(=O)NC2CC2)cc1OC,–
CC(=O)N(Cc1ccco1)C1(C(=O)NC2CCCCC2)CCCCC1,10
COC(=O)c1cccc(Cn2ccc3ccc(-c4ccc5ccn(C(=O)c6cccc(OC)c6)c5c4)cc32)c1,–
COCCNS(=O)(=O)c1cc(OC)c(Cl)cc1Cl,–
C=CCN(Cc1ccc2c(c1)OCO2)C(C#CCCCC)C(C)C (stereo not given),–
C/C=C\C=C/C(=O)Nc1cccc(C2=NOC3(C2)C[C@H](C(N)=O)N(C(=O)c2ccc(OC)cc2)C3)c1 (stereo not given in full),16.0
CCCCCCCCN1C(=O)[C@H](CC(=O)NCCc2ccccc2OC)C[C@@]2(C(=O)OCC)CCCC=C12,–
CCC[C@H]1OC(=O)[C@@H]2CCCN2C(=O)[C@H]([C@H](C)Cc2ccccc2)NC(=O)[C@@H]2CCCN2C(=O)[C@@H]2CCCN2C(=O)[C@H](C(C)C)OC(=O)[C@@H]2CCCN2C(=O)[C@H](C(C)C)NC(=O)C1(C)C,–
CC(C)C[C@H](NC(=O)OC(C)(C)C)C(=O)N[C@@H](CO)[C@H](O)[C@@H]1C[C@@H]1C(=O)N1CCCC1,10

# Bioassay records as filed in PubChem.
